Shown is part of a subset that was picked to be rich in hits.
Methyltransferases – Primary Screen for Target Class Profiling of Small Molecule Inhibitors of Methyltransferases; calls only at 40 µM; hit rate 3.9% among 25,000; purified enzyme, MTase-Glo SAH luminescence; hits give low values; AID 1745853, 2022; call rule not given here
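Each enzyme was reacted with SAM and its substrate, with compounds tested once at 40 uM; SAH formed was read by MTase-Glo luminescence.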
Active calls of the source: *; i = inactive; + = active, no number. % is set by controls: 0 for no effect and ±100 for the full control effect.

SMILES	Methyltransferases
CCN(CC)c1ncccc1CNC(=O)Nc1cccc(OC)c1	i
COC(=O)CC1OC(C)C2=C(O)c3c(O)cccc3C(=O)C23OC13 (stereo unspecified)	+
COC(=O)[C@H](Cc1cccc(C(=N)N)c1)[C@@H](C)NC(=O)c1ccc(-c2cc[n+]([O-])cc2)cc1	+
COc1ccc(OC)c2c1cc1n2CC(C)(C(=O)NC2CCCCC2C)N(Cc2ccco2)C1=O (stereo unspecified)	i
CC(C)CCn1c(=O)c2ccc(C(=O)NCC(C)C)cc2n2c(=O)n(Cc3ccccc3F)nc12	i
CCc1ccccc1NC(=O)CSc1nnc2n(Cc3ccc(C)cc3)c(=O)c3ccccc3n12	i
Cc1ccc(CNC(=O)N2CCn3cccc3C2C(C)C)cc1 (stereo unspecified)	i
Cn1c(=O)c2ccc(C(=O)NC3CCCC3)cc2n2c(SCc3cccc(F)c3)nnc12	i
CCC1(CO)CCCN(CCCOc2ccc(C(N)=O)cc2)C1 (stereo unspecified)	i
Cc1ccc(NC(=O)Cn2nc3n(C(C)C)c(=O)c4ccc(C(=O)NCC(C)C)cc4n3c2=O)cc1	i
CCCc1nc2c3ccccc3n(CC(=O)N3CCN(c4ccccc4F)CC3)c(=O)n2n1	i
CC1(C(=O)NCc2ccccc2)Cn2c(ccc2-c2ccco2)C(=O)N1c1ccc(Cl)cc1 (stereo unspecified)	i
Cc1ccc(CN2C(=O)c3cc4ccccc4n3CC2(C)C(=O)NCc2ccccc2)cc1 (stereo unspecified)	i
O=C(NCc1ccc(Oc2ccccc2)cc1)c1nc(-c2cc(Br)c(O)c(Br)c2)no1	+
CCC(CC)C(c1ccc(Nc2nc3ccccc3s2)cc1)n1cncn1 (stereo unspecified)	+
COC(=O)c1ncn2c1C(=O)N(Cc1ccc(C)cc1)C(C)(C(=O)NCCCOC(C)C)C2 (stereo unspecified)	i
COc1cc(OC)cc(-c2nc(-c3ccc(S(=O)(=O)N4CCC(C)CC4)cc3)no2)c1	i
CCCn1c(=O)c2cc(Cl)ccc2n2c(SCC(=O)NC(C)CC)nnc12 (stereo unspecified)	i
CCC(C(=O)N1CCN(c2ccccn2)CC1)n1ccc2cc(S(=O)(=O)N3CCCCC3)ccc21 (stereo unspecified)	i
CN(C)c1ccc(CNC(=O)CCCn2ccc3cc(S(=O)(=O)N4CCCC4)ccc32)cc1	i
CCn1c(=O)n(CC)c2cc(S(=O)(=O)Nc3ccc(F)cc3)ccc21	i
CCCCN1C(=O)CSc2c(c3ccccc3n2C)C1C(=O)NCCC(C)C (stereo unspecified)	i
O=C(OC[C@H]1O[C@H](O[C@]2(CO)O[C@H](CO)[C@@H](O)[C@@H]2O)[C@H](O)[C@@H](O)[C@@H]1O)c1ccccc1	i
CC1(C)CCCC2(C)C1C(O)C=C(CO)C2(O)CO (stereo unspecified)	i
COc1ccc(/C=C/C(=O)O[C@@H]2[C@@H](OC(C)=O)[C@@H](OC(C)=O)[C@H](O[C@H]3[C@@H]4C=CO[C@@H](O[C@@H]5O[C@H](CO)[C@@H](O)[C@H](O)[C@H]5O)[C@@H]4[C@@]4(CO)O[C@@H]34)O[C@H]2C)cc1O	+
SMILES	Methyltransferases
CC(C)OCCCN1C(=O)c2cnn(-c3ccccc3)c2-n2cccc2C1C(=O)NC1CCCCCC1 (stereo unspecified)	i
COc1ccc2[nH]cc(C(=O)Cn3nc4n(Cc5ccc(F)cc5)c(=O)c5ccccc5n4c3=O)c2c1	i
CCCN1C(=O)c2c(C(=O)NCc3ccc(C)cc3)ncn2CC1(C)C(=O)NC1CCCC1 (stereo unspecified)	i
Cc1ccc(CSc2nnc3n(C)c(=O)c4ccc(C(=O)NC5CCCCC5)cc4n23)cc1	i
CCN1CCN(Cc2ccc(-c3cc4c(N[C@H](C)c5ccccc5)ncnc4[nH]3)cc2)CC1	+
Cc1cc2[nH]c(=O)[nH]c2cc1S(=O)(=O)N1CCOCC1	i
O=C(/C=C/c1ccc(O)cc1)OC[C@H]1O[C@H](O[C@@]2(CO)O[C@@H](CO)[C@H](O)[C@H]2O)[C@H](O)[C@@H](O)[C@@H]1O	i
Cc1ccc(C)c(N2C(=O)c3cc(C4CC4)nn3CC2(C)C(=O)NC2CCCCCC2)c1 (stereo unspecified)	i
CC1(C(=O)NC2CCCCCC2)Cn2nc(-c3ccco3)cc2C(=O)N1Cc1ccccc1Cl (stereo unspecified)	i
CCC(C)NC(=O)c1ccc2c(=O)n(CCC(C)C)c3nn(CC(=O)Nc4ccc(C)cc4)c(=O)n3c2c1 (stereo unspecified)	i
CN1c2cc(C(=O)NC3CCCCCC3)ccc2C(=O)N2CCCC21 (stereo unspecified)	i
COc1cc2c(cc1O)CC[C@@H]1[C@@H]2CC[C@]2(C)[C@@H](O)CC[C@@H]12	+
O=C(/C=C/c1ccc(O)c(O)c1)OC[C@H]1O[C@@H](OC2CCCCC2O)[C@H](O)[C@@H](O)[C@@H]1O (stereo partly specified)	i
CCOc1ccc(CN2C(=O)c3cc(C4CC4)nn3CC2(C)C(=O)NC2CCCCCC2)cc1 (stereo unspecified)	i
COc1cc2ncnc(Nc3cccc(Cl)c3)c2cc1OC	+
Cc1cc(N2CCN(Cc3nnc(C4CC(N)C4)n3C)CC2)cc(C)n1 (stereo unspecified)	i
CCOC(=O)c1cc2n(n1)CC(C)(C(=O)NC1CCCC1)N(Cc1cccc(C)c1)C2=O (stereo unspecified)	i
CCOC(=O)c1cnc2ccc(-c3cncc(NS(=O)(=O)c4ccccc4)c3)cn12	+
COCCN1C(=O)c2nc3ccccc3n2CC1(C)C(=O)NC1CCCCCC1 (stereo unspecified)	i
CC(C)CNC(=O)c1ccc2c(=O)n(CC(C)C)c3nn(Cc4cccc(Cl)c4)c(=O)n3c2c1	i
CCCn1c(=O)c2cc(Cl)ccc2n2c(SCc3ccccc3C)nnc12	i
CC1(C(=O)NC2CCCCCC2)Cn2c(cc3occc32)C(=O)N1c1cccc(Cl)c1 (stereo unspecified)	i
COc1cccc(NC(=O)Cn2c(=O)oc3cc(S(=O)(=O)N4CCCCC4C)ccc32)c1 (stereo unspecified)	+
CCCn1c(=O)c2ccc(C(=O)NC(C)CC)cc2n2c(SCC(=O)Nc3cc(C)cc(C)c3)nnc12 (stereo unspecified)	i
COC(=O)c1ncn2c1C(=O)N(CCCc1ccccc1)C(C)(C(=O)NC1CCCCC1)C2 (stereo unspecified)	i
SMILES	Methyltransferases
CC1(C(=O)NC2CCCCCC2)Cn2c(cc3occc32)C(=O)N1Cc1ccc(Cl)cc1 (stereo unspecified)	i
Cc1ccc(Cn2c(=O)c3ccccc3n3c(=O)n(CC(=O)Nc4ccc(Cl)cc4)nc23)cc1	i
C=CC(=O)N1CCC[C@@H](n2nc(-c3cccc(C(=O)Nc4ccc(C(C)C)c(C)c4)c3)c3c(N)ncnc32)C1	i
CCc1ccc(/C=C2/SC(=S)NC2=O)cc1	+
C[C@@H]1O[C@@H](O[C@@H]2[C@@H](O)[C@H](O[C@H]3[C@H](O[C@H]4CC[C@@]5(C)C(CC[C@]6(C)C5CC=C5[C@@H]7CC(C)(C)CC[C@]7(C(=O)O[C@@H]7O[C@H](CO)[C@@H](O)[C@H](O)[C@H]7O)CC[C@]56C)C4(C)C)O[C@H](C(=O)O)[C@@H](O)[C@@H]3O)OC[C@H]2O)[C@H](O)[C@H](O)[C@H]1O (stereo partly specified)	i
COc1ccc(C(=O)Nc2cnc(-c3ccc(Cl)cc3)nc2)cc1	i
CN(CCO)C[C@@H]1CN(C(=O)CCc2nc3ccc(F)cc3[nH]2)C[C@@H]1CO	i
Cc1cc2c(cc3n2CC(C)(C(=O)NC2CCCCCC2)N(CCCOC(C)C)C3=O)o1 (stereo unspecified)	i
COc1cc2nc(N3CCC(N4CCCCC4)CC3)nc(NC3CCCCCC3)c2cc1OC	+

Source: PubChem BioAssay
